Shown are actives, neighbours in structure and some others; about 6.1% of the full set was active somewhere.
DRD3 antagonist: D3 dopamine receptor (human) antagonism. D3R cells, DiscoveRx beta-arrestin luminescence, antagonist mode; stronger effect = lower value. 360,000 compounds, 2.5% hits. max response, negative = inhibition, %; in the data active means max response below about -50%; inconclusive means no clear call, values can overlap the other calls; further: on the % scale 0 is the no-effect control and ±100 the full control effect
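Cells plated overnight at 1500 cells/well, then exposed to library compounds with dopamine controls for 90 minutes at 37 degrees C. DiscoveRx reagent added for 30–60 minutes at room temperature; luminescence read, quantitative HTS format.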
D3 ag: agonists of human D3 dopamine receptor. 410,000 compounds, 0.58% hits. max activation, %. P35462. D3R DiscoveRx beta-arrestin cells, luminescence, 90 min; in the data active means max activation above about 30%; further: 0% is about no effect
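Agonist mode: compounds and dopamine controls were applied to plated cells for 90 min at 37 degrees C after an overnight attachment at 1500 cells/well. Luminescent read-out followed 30 - 60 minutes at room temperature with DiscoveRx detection reagent.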
ERG Ets-DNA blk: ERG Ets/DNA interaction inhibition; fluorescence polarization, His-ERG Ets domain / labelled DNA; Potency, µM (series often up to 76.9 µM), for the others: top-dose FP activity, negative = inhibition, hits mostly inhibitors; P11308; 370,000 compounds, 0.028% hits; active means well fitted inhibition curve with a large enough effect in the polarisation, with a control signal flat; inconclusive means small, poorly fitted or top-dose-only effect, or effect the other way, or a change in a side signal; inactive means no such curve, though single readings can be large or run the other way; the % refers to the polarisation;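 further: polarization taken with two DNA probes labelled with fluorescein and Texas red; potency means the concentration at half of the fitted maximal effect; % of control where 0% means no effect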
Target sequence (P11308 whole entry, looked up, the tested form may be a part): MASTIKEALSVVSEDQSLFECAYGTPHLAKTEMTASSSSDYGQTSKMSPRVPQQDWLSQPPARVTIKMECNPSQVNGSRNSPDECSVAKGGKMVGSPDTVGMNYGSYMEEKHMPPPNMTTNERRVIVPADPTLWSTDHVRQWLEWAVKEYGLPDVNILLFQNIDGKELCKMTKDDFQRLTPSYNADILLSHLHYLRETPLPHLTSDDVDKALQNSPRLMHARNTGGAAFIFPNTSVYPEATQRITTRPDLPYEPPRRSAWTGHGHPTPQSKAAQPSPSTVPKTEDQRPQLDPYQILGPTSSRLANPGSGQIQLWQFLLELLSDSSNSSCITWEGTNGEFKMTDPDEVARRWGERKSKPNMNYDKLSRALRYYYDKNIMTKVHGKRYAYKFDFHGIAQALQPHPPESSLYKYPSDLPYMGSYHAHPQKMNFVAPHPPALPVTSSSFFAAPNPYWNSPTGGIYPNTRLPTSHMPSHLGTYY
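His-tagged ERG Ets domain (1 uM in the protein solution; 300mM KCl, 50mM Tris-HCl, 1mM EDTA, 1mM DTT, pH 7.5) received compound, then a probe mix of 5 nM fluorescein-DNA and 100nM Texas-615-DNA. Fluorescence polarization was read for both dyes.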
D1 potentiator: enhances dopamine response at the human D1 receptor; P21728; HEK293 TREx D1 cells, calcium flux, dopamine EC20 potentiation; potentiation, % at 10 µM; 360,000 compounds, 0.036% hits; AID 504651; in the data active means potentiation above about 30%; further: 0% is about no effect
D1 antag: antagonists of human D1 dopamine receptor. AID 504652. 360,000 compounds, 3.2% hits. activity change, negative = inhibition, % at 10 µM. HEK293 TREx D1 cells, calcium flux, dopamine EC80; stronger effect = lower value; in the data active means activity change below about -30%; further: on the % scale 0 is the no-effect control and ±100 the full control effect
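Allosteric or orthosteric antagonism assessed as attenuation of the calcium response to EC80 dopamine, added 180 s after compound, in induced HEK293 Trex D1 cells loaded with no-wash calcium dye.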
D1 agonist: agonists of human D1 dopamine receptor. P21728. HEK293 T-REx D1 cells, calcium flux, agonist mode. activation, % at 2 µM. 360,000 compounds, 1% hits. AID 504660; in the data active means activation above about 30%; further: 0% is about no effect
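Agonism was scored from calcium flux recorded over 180 s (1 read/s) after pintool compound addition, following a 10-cycle baseline. Cells were inducible force-coupled HEK293 TREx D1, plated overnight at 30 C and loaded with no-wash calcium dye.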
The depositor's hits bear a star; ? = inconclusive; . = no result given; ! = not confirmed by another sample.

SMILES	DRD3 antagonist	D3 ag	ERG Ets-DNA blk	D1 potentiator	D1 antag	D1 agonist
CC(NC(=O)COC(=O)/C=C/c1ccc2c(c1)OCO2)c1ccccc1 (stereo not given)	-10.2	1.2	12.4%	-3.2	-4.6	1.1
CCOc1cccc(C2Oc3nc(SC)nnc3-c3ccccc3N2C(C)=O)c1OC (stereo not given)	.	5.9	0.6%	3.6	17.7	-2.1
COCC(C)NC(=O)c1ccc(CN2CCc3ccccc3C2)cc1 (stereo not given)	-67.7*	-10.9	2.7%	8.3	45.9	2.0
CCN(Cc1ccccc1)C(=O)c1ccc(C(=O)N(CC)Cc2ccccc2)cc1	-19.1	-9.4	-2.6%	0.8	-62.0*	3.6
Cc1cccc(NC(=O)c2ccc(-n3cccn3)c([N+](=O)[O-])c2)c1	-17.9	-10.3	-10.9%	2.8	-16.8	8.3
COc1ccc(NS(=O)(=O)c2ccc(NS(=O)(=O)c3ccc4c(c3)OCCO4)cc2)cc1	.	-11.8	-0.8%	1.5	3.1	2.1
O=C(NCC1CCCO1)c1ccccc1 (stereo not given)	16.7	-0.5	-10.6%	-0.8	-1.7	1.8
CNc1nc(-c2ccc3c(c2)CCN3C(=O)c2cccc(F)c2)cs1	14.1	4.3	12.0%	-3.8	-18.1	3.1
COc1ccccc1-n1c(-c2ccco2)n[nH]c1=S	19.6	1.5	-18.1%	7.2	1.7	3.2
CC(C)Cn1c(N)c(C(=O)COC(=O)C2CCCCC2)c(=O)n(C)c1=O	-9.9	7.5	-1.5%	1.9	-37.7*	14.2
CC(=O)c1cccc(NC(=S)NC(=O)Cc2ccc(Cl)cc2)c1	-11.5	-2.9	-4.2%	-4.9	-1.5	63.1*
O=C(NCCCn1ccnc1)c1cc(-c2ccc(Cl)cc2)nc2ccccc12	-13.5	-16.9	0.1%	-5.5	-39.4*	-1.3
CN(C)CCCNc1oc(-c2ccccc2Cl)nc1S(=O)(=O)c1ccccc1	-72.4*	-20.6	5.8%	4.1	11.6	14.2
N=c1c2c(-c3ccccc3)c(-c3ccccc3)n(Cc3ccccc3)c2ncn1CCO	15.5	-0.8	-2.5%	45.6*	56.1	218.1*
Cc1ccc2c(CN(C)Cc3cccc(Cl)c3)cc(=O)oc2c1C	-1.4	4.7	4.2%	4.3	1.2	17.5
COc1ccc(-n2nc3c(c2NC(=O)COc2ccccc2F)CS(=O)(=O)C3)cc1	-5.9	11.9	0.4%	-1.5	-37.6*	0.0
CCC(C)(C)NC(=O)C(c1ccc(C)cc1)N(Cc1cccnc1)C(=O)c1csnn1 (stereo not given)	11.9	0.6	-4.1%	-25.1	-63.3*	-0.6
CCN(CC)C(=O)Oc1ccc2c(c1)O/C(=C\c1ccco1)C2=O	0.0	-2.9	14.4%	2.5	9.9	0.5
CN(Cc1ccccc1)C(c1ccnc2ccccc12)c1nnnn1-c1ccc2c(c1)OCCO2 (stereo not given)	-11.1	50.2*	.	.	.	.
O=S1(=O)C=C(Sc2nc3cc(Cl)ccc3o2)c2ccccc21	-77.5*	-15.7	-3.6%	0.9	-2.5	6.7
CCOc1ccc(OCc2ccc(C(=O)N(CC)CC)cc2)cc1	-3.7	2.9	-13.1%	-6.3	-42.1*	16.0
Cc1ccc(C)c(OCC(O)CN2CCc3ccccc3C2)c1C (stereo not given)	-115.1*	-15.8	-3.2%	-6.8	10.2	2.7
CCc1sc(C(=O)NCCc2ccc(S(N)(=O)=O)cc2)cc1C	-2.5	-2.5	5.5%	-8.2	3.6	2.6
Cc1ccc(C)c2c(SC(C)C(=O)NCc3ccco3)nc(-c3ccccc3)nc12 (stereo not given)	15.0	-0.4	4.0%	1.9	1.0	6.4
COc1ccsc1C(=O)N1CCN(Cc2ccc3c(c2)OCO3)CC1	-63.4*	-2.3	7.6%	-2.0	-3.4	-0.3
SMILES	DRD3 antagonist	D3 ag	ERG Ets-DNA blk	D1 potentiator	D1 antag	D1 agonist
CCc1ccc(-n2c(SC(CC)C(=O)N(CC)CC)nc3n[nH]c(C)c3c2=N)cc1 (stereo not given)	.	15.7	4.8%	4.3	15.0	3.5
O=C(NCCCN1CCN(c2ccccc2F)CC1)C1COc2ccccc2C1 (stereo not given)	.	12.6	2.6%	-4.5	-34.4*	5.6
COc1cc(C2NC(=O)NC(C)=C2C(=O)OCC2CCCO2)ccc1O (stereo not given)	13.2	31.4*	9.3%	-2.6	0.6	2.7
OCCNc1ncnc2c1c(-c1ccccc1)c(-c1ccccc1)n2Cc1ccco1	-3.9	1.2	-4.0%	-3.6	-2.4	3.0
S=C(NC1CCCC1)N1CCN(C/C=C/c2ccccc2)CC1	15.2	-4.1	-10.8%	-9.7	-35.6*	16.0
CCCCNCCOCCOc1ccc(C)cc1Br	-80.6*	-15.5	-2.6%	-7.9	-2.8	17.8
C=CC(C)(C)c1c(O)c(CC=C(C)C)c(O)c2c(=O)c3ccc(O)c(O)c3oc12	81.3	89.5*	-3.0%	.	.	.
Cc1cccc2sc(N(CCCN(C)C)C(=O)c3ccc(Cl)s3)nc12	7.0	-3.6	4.7%	-2.9	-0.8	36.7*!
O=S(=O)(N/N=C/c1ccc(Cl)cc1)c1ccc(Cc2ncc(C(F)(F)F)cc2Cl)s1	-73.4*	3.4	-4.2%	-1.5	.	-1.7
C[C@H](CO)N1C[C@H](C)[C@@H](CN(C)C(=O)NC2CCCCC2)Oc2c(NS(=O)(=O)c3ccc(F)cc3)cccc2C1=O	-11.5	30.7*	-8.0%	.	.	.
Cc1cccc(CNC(=O)c2sc(=O)n(Cc3c(C)cccc3C)c2C)c1	-89.6*	-9.8	.	.	.	.
COC(=O)Cc1nnc(NC(=O)c2ccccc2)s1	-21.0	-5.9	8.5%	-1.4	-6.0	2.0
Cn1c(=NN=Cc2ccccc2OCCO)sc2ccccc21	22.1	5.1	.	.	.	.
COc1ccccc1NC(=O)CN(C)S(=O)(=O)c1cccc2cccnc12	4.8	0.2	4.5%	0.7	-8.1	5.4
CCCCOc1ccc(CNC(=O)C2CCN(c3nnc(-n4cccc4CNc4ccc(C)cc4)s3)CC2)cc1	.	-0.4	1.8%	-4.5	8.9	-0.6
CC(C)C[C@H](NC(=O)N1CCn2c1nc1ccccc12)C(=O)N[C@@H](Cc1ccccc1)C(=O)O	11.9	2.0	7.5%	2.5	8.6	0.5
CC(C)Cn1c(N)c(C(=O)CCl)c(=O)n(C)c1=O	61.0	11.5	-15.7%	-3.5	4.3	0.9
CC(=O)Oc1ccc(C(=O)O)cc1OC(C)=O	8.2	24.1	2.7%	-6.3	4.7	4.7
COc1cc(NC(=O)c2c(F)c(F)c(OC)c(F)c2F)ccc1NC(=O)c1cccs1	1.1	4.6	4.9%	-11.7	-45.9*	2.8
COc1cc(OC)cc(-c2c(-c3ccc(F)cc3)c3cc(-c4ccc5[nH]ccc5c4)ccc3n2C)c1	0.0	-6.8	-0.6%	2.5	.	-1.3
Cn1c(CN2CCCC2)nc2cc(NC(=O)COc3ccc(Cl)cc3)ccc21	-69.0*	-29.9	.	-17.9	-3.7	3.1
CC(C)NC(=O)C1C(c2ccc(C(F)(F)F)cc2)=Nc2ccccc2N1C(=O)c1ccco1 (stereo not given)	9.0	7.0	.	.	.	.

Compound activity from PubChem.
